Most compounds without a hit are left out; they make up all but 3.6% or so of the library.
mTORC1 inh: mTORC1 pathway inhibition measured by phospho-rpS6 | Potency, µM (titrated, usually from 38.3 µM), for the others: top-dose activity change, negative = inhibition, actives largely listed as inhibitors | hit rate 0.78% among 44,000 | Tsc2-/- p53-/- MEF, phospho-rpS6 immunofluorescence/PI, 24 h;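 further: plate controls were DMSO for no effect and rapamycin for full effect; nearly all actives have a fitted effect of over 50% in size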
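Compounds act on Tsc2-/-, p53-/- fibroblasts carrying an empty vector for 24 h before fixation and dual staining for phospho-S6 and DNA (propidium iodide). Values are percentages of cells above a rapamycin-defined pS6/PI threshold.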
SKOV3 invasion: inhibitors of ovarian cancer cell adhesion and invasion in omental model; SKOV3ip1-GFP adhesion/invasion on 3D omental model, fluorescence; Potency, µM (series often up to 45.8 µM), without a hit: at the highest dose activity change, negative = inhibition, actives largely listed as inhibitors; hit rate 0.1% among 46,000; AID 1963576;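 further: plate controls were DMSO wells for no effect and tomatine positive control wells for full effect; nearly all actives have a fitted effect of over 65% in size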
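A 3D layer of primary human omental fibroblasts, mesothelial cells, fibronectin and collagen I, grown 48 hr, received SKOV3ip1-GFP cells in serum-free medium plus compounds at 0.36-46 umol/L. After 2 hr RT and 16 hr 37 C, fixed adherent GFP cells were counted; normalized to DMSO and tomatine.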
S16 viability: toxic to S16 Pmp22-F2sN Schwann cells; S16 Pmp22-F2sN Schwann cells viability, CellTiter-Glo, 24 h; Potency, µM (top dose mostly 57.5 µM), inactives show at the top dose activity change, negative = cytotoxicity, usual class: cytotoxic; hit rate 0.48% among 43,000; further: on the % scale 0 is the no-effect control and ±100 the full control effect; nearly all actives have a fitted effect of over 65% in size
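Rat S16 Schwann reporter line, 24 h treatment with library compounds delivered at 23 nL per well. Cell viability by CellTiter-Glo luminescence.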
GALC G270D act: galactocerebrosidase G270D activity enhancement, cell-based | Potency, µM (series often up to 57.5 µM), actives largely listed as activators | hit rate 0.1% among 45,000 | 145M-Twi-hGALC-G270D cells (Twitcher mouse brain line with human GALC G270D), HMU-beta-Gal fluorescence, 48 h | P54803; further: 0% is about no effect; nearly all actives have a fitted effect of over 65% in size
Target sequence (P54803 whole entry G286D): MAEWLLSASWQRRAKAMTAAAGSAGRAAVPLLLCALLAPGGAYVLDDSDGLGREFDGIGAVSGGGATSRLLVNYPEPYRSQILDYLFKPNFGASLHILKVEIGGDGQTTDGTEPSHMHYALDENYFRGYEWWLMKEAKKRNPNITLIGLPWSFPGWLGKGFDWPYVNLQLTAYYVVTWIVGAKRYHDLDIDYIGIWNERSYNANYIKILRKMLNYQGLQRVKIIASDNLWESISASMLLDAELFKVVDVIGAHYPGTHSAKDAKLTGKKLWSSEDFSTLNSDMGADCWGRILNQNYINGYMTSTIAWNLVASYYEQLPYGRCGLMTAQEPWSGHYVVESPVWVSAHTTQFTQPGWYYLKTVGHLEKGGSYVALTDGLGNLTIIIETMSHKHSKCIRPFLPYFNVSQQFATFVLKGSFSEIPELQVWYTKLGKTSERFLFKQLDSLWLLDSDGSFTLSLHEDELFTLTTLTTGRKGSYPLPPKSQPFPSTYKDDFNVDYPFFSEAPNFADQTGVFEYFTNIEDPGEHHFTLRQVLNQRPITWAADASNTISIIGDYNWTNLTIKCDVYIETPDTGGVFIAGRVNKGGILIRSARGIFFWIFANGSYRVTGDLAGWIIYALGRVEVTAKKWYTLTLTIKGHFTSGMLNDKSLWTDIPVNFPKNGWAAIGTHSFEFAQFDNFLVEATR
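Fluorescence readout: HMU-β-gal cleavage by mutant GALC (0.1 mM final, citrate/phosphate pH 5.2 with 1 mg/mL taurocholate), stopped with carbonate/bicarbonate plus Triton X-100. Cells: murine Twitcher 145M-Twi expressing human G270D GALC; qHTS for activators.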
NTMT1 inh: inhibitors of human N-terminal methyltransferase NTMT1. Q9BV86. NTMT1 MTase-Glo SAH luminescence, purified enzyme. Potency, µM (series often up to 114 µM), inactives show top-dose activity change, negative = inhibition, hits mostly inhibitors. hit rate 2.5% among 59,000. AID 1645870;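 further: plate controls were DMSO vehicle for no effect and no enzyme for full effect; nearly all actives have a fitted effect of over 65% in size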
PMP22 txn prim: modulates PMP22 transcription in S16 Schwann cells. AID 1508649. S16 Pmp22-F2sN Schwann cells (luciferase reporters placed in the Pmp22 gene), FLuc/NLuc coincidence luminescence, 24 h. hit rate 2% among 43,000. Potency, µM (highest dose often 57.5 µM), without a hit: top-dose activity change, negative = inhibition, most hits filed as inhibitors; active means clear falling dose curves in both reporters; inconclusive means both reporters move, but less clearly or upward; inactive means either reporter flat; the % is the NLuc reporter signal; further: on the % scale 0 is the no-effect control and ±100 the full control effect
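S16(c9) Schwann cells with FLuc/NLuc coincidence reporter in the Pmp22 3' UTR; compounds pin-transferred, 24 h at 37C. Dual-luciferase read: FLuc first, then NLuc after Stop&Glo, each 10 min at room temperature.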
* hit, by the source's call; i = inactive; ? = inconclusive; / = no result given; ! = not confirmed by another sample; [ ] = another dose, or the depositor's remark. Unless noted, the call rests on the fitted dose curve; in most records, active means well fitted curve in the direction sought with a large enough effect; inconclusive means small, poorly fitted or top-dose-only effect, or another doubt; inactive means no such curve, though single readings can be large; an effect the other way counts as inactive or inconclusive. Potency means the concentration at half of the fitted maximal effect.

SMILES | mTORC1 inh | SKOV3 invasion | S16 viability | GALC G270D act | NTMT1 inh | PMP22 txn prim
Cn1c(/C=C/CO)c(CO)c2c1C(=O)C=C(N1CC1)C2=O | / | / | / | / | -11% | /
CCCCCCC(C)(C)c1cc(O)c2c(c1)OC(C)(C)C1CC=C(CO)C[C@H]21 (stereo partly drawn) | / | / | / | / | 2% | /
Cc1ccc([N+](=O)[O-])[c]2c1[O][Hg]2 | / | / | / | i | 0.89µM* | /
Cc1c(P(=S)(c2ccccc2)c2ccccc2)[n+]2ccccc2n1C | / | / | / | / | 16µM*! | /
C=C1C2(C)CC3C(C)(O)C4=CC(=O)OC(C)(C)C4=CCC3(C)C13C(=O)OC(C)C3(O)C2=O (stereo not drawn) | / | / | / | / | 1%[29.8 µM] | /
[Cl][In]([Cl])[Cl] | / | / | / | i | 3.2µM* | /
CCOC(=O)c1ccc(NC(=O)c2sc3nc4c(cc3c2N)N2CCC4CC2)cc1 | 6% | -14% | 1% | 14µM* | -11% | ?
O=C(NCCc1ccc(Cl)cc1)c1ccc(Nc2nc3ccccc3n3nnnc23)cc1 | ? | -7% | ? | i | -1% | ?
CC[C@]1(O)CC[C@H]2[C@@H]3CCC4=CCCC[C@@H]4[C@H]3CC[C@@]21C | / | / | / | i | 13µM* | /
CO[C@@H]1[C@H](O)[C@@H](O[C@@H]2C[C@H]3CC[C@@H]4C(CC[C@]5(C)[C@@H](C6=CC(=O)OC6)CC[C@]45O)[C@@]3(C)[C@H](O)C2)O[C@H](C)[C@@H]1O (stereo partly drawn) | / | / | / | / | 14%[29.8 µM] | /
Nc1ccccc1 | / | / | / | i | 20µM* | /
CC(=O)O[C@H]1CC[C@H]2[C@@H]3CC[C@H]4CC(=O)C=C(C)[C@]4(C)[C@H]3CC[C@]12C | / | / | / | / | 10%[57.5 µM] | /
CO[C@H]1[C@@H](O)[C@@H](C)O[C@@H](O[C@@H]2C=C3C(OC(C)=O)CC4(O)C(CC[C@]5(C)[C@@H](C6=CC(=O)OC6)CC[C@]45O)[C@@]3(C)CC2)[C@@H]1O (stereo partly drawn) | / | / | / | / | -2%[12.6 µM] | /
CN1CCN(c2oc(-c3ccc(COc4ccccc4)o3)nc2C#N)CC1 | -14% | -21% | 0% | i | 0% | 35%
C[C@]12CC[C@@H]3c4ccc(OC(=O)N(CCCl)CCCl)cc4CC[C@H]3[C@@H]1CC[C@@H]2O | / | / | / | i | 22µM* | /
O=C(Nc1ccc(Cl)c(C(F)(F)F)c1)c1ccc2c(c1)CCN2S(=O)(=O)c1ccccc1 | 8.3µM* | i | 22µM* | i | 32% | ?
CC1=CC(=O)[C@@H](O)[C@]2(C)C3[C@@H](O)[C@@H]4OC(=O)[C@@H]([C@H]4C)[C@]3(C)C(=O)C[C@@H]12 (stereo partly drawn) | / | / | / | / | 18%[29.8 µM] | /
COC1CC(O[C@H]2CC[C@@]3(C)C(=CCC4C3C(O)[C@@H](O)[C@]3(C)[C@@H](C(C)=O)CC[C@]43O)C2)OC(C)C1OC1CC(OC)C(OC2OC(C)C(O)C(O)C2O)C(C)O1 (stereo partly drawn) | / | / | / | / | -4%[12.6 µM] | /
COc1ccc2c(c[n+](C)c3c4cc5c(cc4ccc23)OCO5)c1OC | / | 23µM* | / | / | 5% | /
CCOc1ccc2nc(NC(=O)c3cccn(Cc4ccc(C)cc4)c3=O)sc2c1 | -5% | -1% | 11% | i | 11% | -23%
COc1ccc2nc(NC(=O)c3nc(S(=O)(=O)Cc4cccc(C)c4)ncc3Cl)sc2c1 | 6.6µM* | ? | 10µM* | i | 29% | 6.2µM*
O=C1OC(c2ccc(O)c(S(=O)(=O)O)c2)(c2ccc(O)c(S(=O)(=O)O)c2)c2c(Br)c(Br)c(Br)c(Br)c21 | / | / | / | i | 79µM* | /
COC1C(O)C(C)OC(OC2C(CO)O[C@@H](O[C@@H]3CC4CCC5C(CC[C@]6(C)[C@@H](C7=CC(=O)OC7)CC[C@]56O)[C@@]4(C)[C@H](O)C3)C(O)C2O)C1O (stereo partly drawn) | / | / | / | / | 7%[12.6 µM] | /
